The source of these data is PubChem BioAssay (NCATS).

Test [1] can be described thus: AP1 Signaling Pathway (AID 357).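 Also: ME-180 reporter cells stimulated with EGF at its EC50 level; % is scaled to controls: 0 for no effect and ±100 for the full control effect.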 The following applies: ME-180 AP-1-bla reporter, EGF-induced, beta-lactamase ratio, 5 h; at 7.69 µM (top of the series) unless noted. In a few lines: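 Beta-lactamase reporter under AP-1 response element, ME-180 background. Stimulus: EC50 EGF. Compound exposure 5 h, 37 °C. Detection: CCF4, 2.5 h RT, 460/530 nm. Values: AC50 from titration.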

Test [2] has as its target Cytochrome P450 1A2 (Homo sapiens) (UniProt P05177). Nature of the test: p450-cyp1a2 (AID 410; calls by dose curve; also: potency is read from the fitted curve at half-maximal effect). Put shortly: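 Luminescent readout of luciferin formed from Luciferin-ME by human CYP1A2; data normalized against complete inhibition by 57 uM furafylline. Enzyme 20nM, substrate 100uM at Km, 100mM KPO4 buffer, 60 min reaction at room temperature.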
A short description of test [3]: NFAT Signaling Pathway (AID 444).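 Also: carbachol stimulus at about its EC50 of 1 µM final; % is scaled to controls: 0 for no effect and ±100 for the full control effect.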 As to conditions: Jurkat NFAT-bla M1, carbachol, beta-lactamase ratio, 5 h; at 7.69 µM (top of the series) unless noted. Put shortly:
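Jurkat cells carrying an NFAT-driven β-lactamase reporter and co-transfected muscarinic M1 receptor were treated with compound plus carbachol (1 uM final, an EC50 level) for 5 h at 37 °C. CCF4 loading followed for 1 h at RT; 460/530 nm ratio gave %activity.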

The nature of test [4]: Stat Signaling Pathway (AID 446).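 Also: ME-180 cervical cancer cells given 40 pM IL-6 alongside compound; SIE-controlled beta-lactamase reporter measured as 460/530 nm FRET emission ratio; % is scaled to controls: 0 for no effect and ±100 for the full control effect.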 As to conditions: ME-180 SIE beta-lactamase reporter, IL-6 stimulated, 5 h; at 7.69 µM (top of the series) unless noted. Put shortly: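 Reporter line: ME-180 cervical carcinoma, SIE-beta-lactamase. Treatment: compound with 40 pM IL-6, 5 hrs, 37 C, in low-serum OPTI-MEM with 10 mM HEPES pH 7.3. Detection: 460/530 nm fluorescence.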
The target of test [5] is Glucocorticoid receptor (Homo sapiens) (UniProt P04150). Nature of the test: GR-GFP Redistribution (AID 450;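 active = compounds whose dose series gives a full or clear partial fitted curve of increased nuclear translocation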; also: potency is read from the fitted curve at half-maximal effect). The following applies: U2OS GR-GFP nuclear translocation, laser cytometry, 2 h.
The target is the same in test [6]. Nature of the test: GR-EFC Redistribution (AID 451; calls by dose curve; also: potency is read from the fitted curve at half-maximal effect). The following applies: CHO-K1 GR-EFC translocation, beta-gal luminescence, 2 h. In a few lines:
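CHO-K1 cells stably expressing nuclear-localized β-gal enzyme acceptor and GR fused C-terminally to the enzyme donor fragment; ligand-driven nuclear translocation restores β-gal by complementation. Compounds titrated up to 46 uM final, 2 h at 37 °C; luminescence read.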

The target of test [7] is Mitogen-activated protein kinase 10 (Mus musculus) (UniProt Q61831). As to the kind of experiment: JNK3 AlphaScreen Assay (AID 530).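 Also: kinase came from lysate of stimulated human HepG2 cells; signal reports phosphorylation of biotinylated GST-cJun 1-79 at Ser73 with 10 µM ATP; % is scaled to controls: 0 for no effect and ±100 for the full control effect.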 In a few lines:
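Inhibitors reduce antibody binding to phosphorylated biotin-cJun, lowering AlphaScreen luminescence. Lysates from HepG2 cells pre-activated by IL-1beta plus TNF-alpha supplied JNK3; compounds were titrated.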

Test [8] concerns the target 3',5'-cyclic-AMP phosphodiesterase 4B (Homo sapiens) (UniProt Q07343). Nature of the test: qHTS Assay for Inhibitors of PDE-IV (AID 607; active = well fitted activation curve with a large enough effect in the main read-out, with a control signal flat, not every such curve was filed as active; also: % of control where 0% means no effect). Put shortly: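 Cell-based read-out of cAMP via a modified cyclic nucleotide-gated channel and membrane potential dye (535/590 nm) in HEK293 cells expressing PDE4 endogenously. Compounds tested up to 22.9 uM final; 100 uM RO 20-1724 reference.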

In test [9] the target is Cytochrome P450 3A4 (Homo sapiens) (UniProt P08684). As to the kind of experiment: qHTS Assay for Activators of Cytochrome P450 3A4 (AID 885; active = well fitted curve in the direction sought with a large enough effect; an effect the other way counts as inactive or inconclusive; also: nearly all actives have a fitted effect of over 65% in size). Put shortly: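 Signal was normalized against complete inhibition by 57 uM ketoconazole. The reaction used 20nM CYP3A4 with 25uM Luciferin-PPXE, 10-min compound preincubation and a 60-min NADPH-supported step at RT.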
The target of test [10] is Guanine nucleotide-binding protein G(i) subunit alpha-1 (Homo sapiens) (UniProt P63096). As to the kind of experiment: qHTS Assay for Inhibitors of RGS12 GoLoco Motif Activity (Green Fluorophore) (AID 879; active = well fitted curve in the direction sought with a large enough effect; an effect the other way counts as inactive or inconclusive;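 also: 0% = labeled peptide with Gαi1 and full inhibition = labeled peptide alone without protein; negative values mean loss of peptide binding seen as reduced polarization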). In a few lines: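 Fluorescence polarization assay: 50 nM Gαi1 with 10 nM FITC-labeled RGS12 GoLoco peptide in 10 mM Tris pH 7.5, 150 mM NaCl, 0.1 mM GDP, 0.05% NP40, 10 min at room temperature with compound.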

Test [11] addresses Muscarinic acetylcholine receptor M1 (Rattus norvegicus) (UniProt P08482). Nature of the test: qHTS Assay for Antagonists of Acetylcholine Muscarinic M1 Receptor: Measurement of IP-One Response (AID 944; active = well fitted curve in the direction sought with a large enough effect; an effect the other way counts as inactive or inconclusive; also: nearly all actives have a fitted effect of over 75% in size). In a few lines: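 M1-CHO (rat), 2000 cells/well, overnight recovery; cpd 10 min; carbachol EC80 (200 nM), 30 min, HEPES buffer + 50 mM LiCl pH 7.4; IP-One HTRF, Ex 337, Em 620/665 nm.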

Test [12] has as its target Pyruvate kinase PKM (Homo sapiens) (UniProt P14618). As to the kind of experiment: qHTS Assay for Activators of Human Muscle Pyruvate Kinase (AID 954; active = well fitted curve in the direction sought with a large enough effect, not every such curve was filed as active;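 also: 0% = uninhibited enzyme and -100% = no enzyme or full thiadiazolimine inhibition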). In a few lines:
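Human PKM2 activity is measured as ATP generation, detected by luciferase-coupled luminescence. The enzyme (0.1 nM) acts on 0.5 mM PEP and 0.1 mM ADP for 1 h at ambient temperature; data are normalized to uninhibited and full-inhibition wells.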

Test [13] deals with Alpha-galactosidase A (Homo sapiens) (UniProt P06280). Nature of the test: Counterscreen for Glucocerebrosidase Inhibitors: qHTS Assay for Human alpha-Galactosidase at pH 4.5 (AID 992; active = well fitted curve in the direction sought with a large enough effect; an effect the other way counts as inactive or inconclusive; also: 0% is about no effect). Put shortly: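 Quantitative HTS: compounds tested from 0.7 nM up to 77 uM against 2 nM enzyme with 80 uM 4-MU alpha-D-galactopyranoside. The 20 min room-temperature reaction is stopped with 1M NaOH/1M glycine, pH 10.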

Test [14] concerns the target Cytochrome P450 2D6 (Homo sapiens) (UniProt P10635). As to the kind of experiment: qHTS Assay for Inhibitors and Substrates of Cytochrome P450 2D6 (AID 891; active = well fitted curve in the direction sought with a large enough effect; an effect the other way counts as inactive or inconclusive; also: nearly all actives have a fitted effect of over 60% in size; also: potency is read from the fitted curve at half-maximal effect). Put shortly:
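Human CYP2D6 (5 nM) with 30 uM Luciferin-ME EGE (at Km) in 100 mM KPO4, compound preincubated 10 min, then NADPH regeneration system for 60 min at room temperature. Luciferin read by luminescence; normalized to 1.43 uM quinidine.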

In test [15] the target is Cytochrome P450 2C9 (Homo sapiens) (UniProt P11712). Nature of the test: qHTS Assay for Inhibitors and Substrates of Cytochrome P450 2C9 (AID 883; active = well fitted curve in the direction sought with a large enough effect; an effect the other way counts as inactive or inconclusive; also: potency is read from the fitted curve at half-maximal effect; nearly all actives have a fitted effect of over 60% in size). In a few lines:
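CYP2C9 deoxyluciferin hydroxylation, 37C, 60 min with NADPH regeneration; 10nM enzyme, 100uM Luciferin-H (KM). Glo detection reagent stopped reaction; luminescence normalized to sulphaphenazole (57uM) full inhibition.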

Test [16] concerns the target Pyruvate kinase (Leishmania mexicana) (UniProt Q27686). As to the kind of experiment: qHTS Validation Assay for Inhibitors of Leishmania Mexicana Pyruvate Kinase (AID 945; active = well fitted curve in the direction sought with a large enough effect; an effect the other way counts as inactive or inconclusive;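 also: 0% = DMSO only neutral control wells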). In a few lines: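 Eight-point qHTS titrations in triplicate, data normalized to DMSO neutral control. Reaction: 0.2 nM LmPYK E451W mutant, 0.5 mM PEP, 0.1 mM ADP, 7 mM MgCl2, pH 7.2, one hour at room temperature; luminescent ATP detection.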

Unmarked numbers belong to inactive results. Inconclusive results are not listed. Calls of active or inactive are those of the source. Unless noted, calls follow the shape of the dose curve; as a rule, active = well fitted curve in either direction with a large enough effect (not every such curve was filed as active); inconclusive = small, poorly fitted or top-dose-only effect, or another doubt; inactive = flat fitted curve, though single readings scatter.

Chain of Cytochrome P450 3A4 (Homo sapiens) (P08684 whole entry, looked up): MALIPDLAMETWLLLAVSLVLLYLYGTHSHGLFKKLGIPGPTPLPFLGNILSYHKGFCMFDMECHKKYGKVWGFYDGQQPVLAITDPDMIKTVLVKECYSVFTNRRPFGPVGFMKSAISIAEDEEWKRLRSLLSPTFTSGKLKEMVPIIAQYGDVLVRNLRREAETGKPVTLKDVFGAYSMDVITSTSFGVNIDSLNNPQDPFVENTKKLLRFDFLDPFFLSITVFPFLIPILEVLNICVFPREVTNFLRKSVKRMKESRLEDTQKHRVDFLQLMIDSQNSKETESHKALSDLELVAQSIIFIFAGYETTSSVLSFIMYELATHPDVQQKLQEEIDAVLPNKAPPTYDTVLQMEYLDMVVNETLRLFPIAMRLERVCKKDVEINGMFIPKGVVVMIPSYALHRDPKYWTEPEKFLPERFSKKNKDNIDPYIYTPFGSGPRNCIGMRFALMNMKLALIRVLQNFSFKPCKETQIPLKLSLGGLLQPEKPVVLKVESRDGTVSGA
Chain of 3',5'-cyclic-AMP phosphodiesterase 4B (Homo sapiens) (Q07343 whole entry, looked up): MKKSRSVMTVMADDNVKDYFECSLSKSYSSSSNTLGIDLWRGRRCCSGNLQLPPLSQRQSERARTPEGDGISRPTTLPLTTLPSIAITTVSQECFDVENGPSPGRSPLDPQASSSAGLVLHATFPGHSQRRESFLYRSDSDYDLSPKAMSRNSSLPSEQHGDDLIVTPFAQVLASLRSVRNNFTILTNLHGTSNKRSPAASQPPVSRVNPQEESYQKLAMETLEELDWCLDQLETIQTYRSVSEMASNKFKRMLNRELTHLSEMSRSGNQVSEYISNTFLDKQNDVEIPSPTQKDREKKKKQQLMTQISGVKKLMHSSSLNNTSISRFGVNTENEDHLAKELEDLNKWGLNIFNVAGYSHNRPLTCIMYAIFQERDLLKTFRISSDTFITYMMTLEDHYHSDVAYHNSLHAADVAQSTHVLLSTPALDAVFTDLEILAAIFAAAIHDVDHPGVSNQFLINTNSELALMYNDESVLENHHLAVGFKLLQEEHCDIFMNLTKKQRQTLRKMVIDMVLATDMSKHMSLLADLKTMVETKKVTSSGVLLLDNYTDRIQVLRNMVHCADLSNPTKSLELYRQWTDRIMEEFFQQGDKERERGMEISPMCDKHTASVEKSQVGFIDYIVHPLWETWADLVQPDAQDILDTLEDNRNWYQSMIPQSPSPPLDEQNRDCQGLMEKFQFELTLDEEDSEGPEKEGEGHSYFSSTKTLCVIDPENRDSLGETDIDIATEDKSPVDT
Chain of Cytochrome P450 1A2 (Homo sapiens) (P05177 whole entry, looked up): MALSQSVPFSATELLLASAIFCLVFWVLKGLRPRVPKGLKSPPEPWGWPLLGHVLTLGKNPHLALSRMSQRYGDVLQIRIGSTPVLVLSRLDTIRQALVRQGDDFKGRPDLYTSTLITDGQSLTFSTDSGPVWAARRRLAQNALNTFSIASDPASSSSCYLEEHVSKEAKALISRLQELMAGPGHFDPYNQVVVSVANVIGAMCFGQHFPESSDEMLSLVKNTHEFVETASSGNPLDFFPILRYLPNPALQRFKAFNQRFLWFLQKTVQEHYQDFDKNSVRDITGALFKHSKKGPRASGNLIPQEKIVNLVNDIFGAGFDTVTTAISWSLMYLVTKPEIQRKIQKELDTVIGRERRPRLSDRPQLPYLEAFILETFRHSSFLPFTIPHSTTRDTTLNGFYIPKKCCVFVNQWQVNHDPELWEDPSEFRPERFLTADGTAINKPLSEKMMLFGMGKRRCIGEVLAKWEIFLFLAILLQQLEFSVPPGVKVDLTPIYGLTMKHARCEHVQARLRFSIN
Chain of Glucocorticoid receptor (Homo sapiens) (P04150 whole entry, looked up): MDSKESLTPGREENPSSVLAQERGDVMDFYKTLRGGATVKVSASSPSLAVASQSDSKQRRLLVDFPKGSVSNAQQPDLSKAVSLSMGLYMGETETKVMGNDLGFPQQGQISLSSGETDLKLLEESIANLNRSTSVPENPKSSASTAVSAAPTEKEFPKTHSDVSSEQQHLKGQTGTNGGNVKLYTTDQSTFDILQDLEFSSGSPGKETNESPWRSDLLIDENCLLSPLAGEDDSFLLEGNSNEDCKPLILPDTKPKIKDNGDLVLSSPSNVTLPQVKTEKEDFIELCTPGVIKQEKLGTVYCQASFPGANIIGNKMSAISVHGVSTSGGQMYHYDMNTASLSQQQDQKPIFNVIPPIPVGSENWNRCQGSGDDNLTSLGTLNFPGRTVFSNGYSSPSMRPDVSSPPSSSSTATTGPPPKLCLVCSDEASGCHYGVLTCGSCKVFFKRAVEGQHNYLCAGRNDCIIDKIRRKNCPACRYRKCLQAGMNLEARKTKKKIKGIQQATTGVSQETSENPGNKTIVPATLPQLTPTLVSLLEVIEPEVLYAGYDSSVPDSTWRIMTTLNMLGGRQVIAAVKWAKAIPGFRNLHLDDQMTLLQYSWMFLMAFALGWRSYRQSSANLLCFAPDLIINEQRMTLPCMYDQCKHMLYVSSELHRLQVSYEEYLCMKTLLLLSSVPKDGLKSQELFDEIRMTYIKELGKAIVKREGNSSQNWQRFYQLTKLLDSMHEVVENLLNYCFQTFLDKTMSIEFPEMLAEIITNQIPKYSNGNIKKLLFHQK
Chain of Pyruvate kinase PKM (Homo sapiens) (P14618 whole entry, looked up): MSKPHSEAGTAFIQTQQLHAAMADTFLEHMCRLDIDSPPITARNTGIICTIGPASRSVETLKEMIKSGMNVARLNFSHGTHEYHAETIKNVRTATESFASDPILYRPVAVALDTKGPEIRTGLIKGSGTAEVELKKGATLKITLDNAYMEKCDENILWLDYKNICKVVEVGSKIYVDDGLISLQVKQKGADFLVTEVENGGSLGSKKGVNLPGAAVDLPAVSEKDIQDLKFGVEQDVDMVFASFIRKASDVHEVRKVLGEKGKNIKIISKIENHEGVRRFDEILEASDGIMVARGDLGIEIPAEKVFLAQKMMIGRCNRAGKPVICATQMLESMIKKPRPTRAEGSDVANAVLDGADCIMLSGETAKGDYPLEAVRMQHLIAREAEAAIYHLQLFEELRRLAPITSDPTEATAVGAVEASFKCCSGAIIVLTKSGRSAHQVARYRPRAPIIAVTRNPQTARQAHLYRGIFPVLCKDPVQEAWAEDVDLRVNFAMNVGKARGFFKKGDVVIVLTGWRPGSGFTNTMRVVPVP
Chain of Guanine nucleotide-binding protein G(i) subunit alpha-1 (Homo sapiens) (P63096 whole entry, looked up): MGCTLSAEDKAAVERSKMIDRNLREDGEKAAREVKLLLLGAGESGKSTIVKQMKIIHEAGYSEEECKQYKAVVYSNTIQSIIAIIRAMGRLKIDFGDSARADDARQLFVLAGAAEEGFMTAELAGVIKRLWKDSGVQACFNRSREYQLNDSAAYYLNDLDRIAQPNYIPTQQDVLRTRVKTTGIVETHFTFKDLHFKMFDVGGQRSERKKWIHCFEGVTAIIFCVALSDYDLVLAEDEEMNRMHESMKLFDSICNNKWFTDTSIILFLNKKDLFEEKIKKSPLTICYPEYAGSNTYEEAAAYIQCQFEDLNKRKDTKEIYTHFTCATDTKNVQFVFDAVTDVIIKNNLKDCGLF
Chain of Alpha-galactosidase A (Homo sapiens) (P06280 whole entry, looked up): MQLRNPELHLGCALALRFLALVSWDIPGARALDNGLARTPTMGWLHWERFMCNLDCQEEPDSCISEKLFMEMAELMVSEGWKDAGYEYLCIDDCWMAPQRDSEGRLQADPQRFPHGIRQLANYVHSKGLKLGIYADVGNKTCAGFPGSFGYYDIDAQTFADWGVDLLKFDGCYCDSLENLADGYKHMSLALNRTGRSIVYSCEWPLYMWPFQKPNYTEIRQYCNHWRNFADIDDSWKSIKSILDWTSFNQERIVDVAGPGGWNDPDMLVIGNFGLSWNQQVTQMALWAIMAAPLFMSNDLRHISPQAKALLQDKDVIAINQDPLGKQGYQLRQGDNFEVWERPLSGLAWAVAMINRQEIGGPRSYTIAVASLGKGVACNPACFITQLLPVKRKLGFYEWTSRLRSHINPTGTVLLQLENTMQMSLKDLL
Chain of Muscarinic acetylcholine receptor M1 (Rattus norvegicus) (P08482 whole entry, looked up): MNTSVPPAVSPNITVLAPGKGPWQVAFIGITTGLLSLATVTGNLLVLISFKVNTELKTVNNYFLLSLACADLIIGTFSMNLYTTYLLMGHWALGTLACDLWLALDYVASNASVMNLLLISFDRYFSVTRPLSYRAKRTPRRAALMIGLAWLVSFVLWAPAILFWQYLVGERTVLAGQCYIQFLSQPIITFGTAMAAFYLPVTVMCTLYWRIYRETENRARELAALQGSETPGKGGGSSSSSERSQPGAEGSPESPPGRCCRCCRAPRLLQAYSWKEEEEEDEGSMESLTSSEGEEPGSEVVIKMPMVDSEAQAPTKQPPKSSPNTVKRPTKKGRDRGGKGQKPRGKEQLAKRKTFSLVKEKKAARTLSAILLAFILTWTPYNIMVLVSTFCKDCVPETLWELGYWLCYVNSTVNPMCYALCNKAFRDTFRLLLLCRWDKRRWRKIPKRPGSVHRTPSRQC
Chain of Cytochrome P450 2D6 (Homo sapiens) (P10635 whole entry, looked up): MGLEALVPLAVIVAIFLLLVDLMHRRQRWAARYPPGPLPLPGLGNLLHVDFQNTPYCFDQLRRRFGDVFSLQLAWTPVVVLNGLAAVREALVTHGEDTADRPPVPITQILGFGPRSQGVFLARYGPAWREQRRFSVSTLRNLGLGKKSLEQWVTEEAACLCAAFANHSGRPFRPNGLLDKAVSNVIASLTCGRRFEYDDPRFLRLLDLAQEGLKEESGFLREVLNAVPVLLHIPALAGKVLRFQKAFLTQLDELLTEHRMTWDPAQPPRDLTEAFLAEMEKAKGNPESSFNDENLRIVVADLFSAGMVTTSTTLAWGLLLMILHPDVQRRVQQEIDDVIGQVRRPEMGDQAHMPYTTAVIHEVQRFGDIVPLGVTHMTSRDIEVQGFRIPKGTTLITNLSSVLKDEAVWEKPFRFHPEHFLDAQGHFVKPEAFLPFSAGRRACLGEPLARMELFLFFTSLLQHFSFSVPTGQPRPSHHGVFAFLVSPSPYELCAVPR

Regarding `NC(N)=Nc1nc2ccc([N+](=O)[O-])cc2[nH]1`, the figures for the activity change, negative = inhibition in test [1] and in test [3] were 0.0978% and 0.0962%, respectively. Besides, the Potency was 3.16 µM (active) in [2], more than 46 µM in test [5] and more than 9.22 µM in test [6]. The activity, negative = inhibition in test [4] was 9.75%. In addition, the Potency entry in test [7] and in test [8] was “inactive” in each case.
On to `O=C(O)[C@@H]1[C@@H](C(=O)NCc2ccncc2)[C@@H]2C=C[C@@H]1O2`, for which the activity change, negative = inhibition in test [1] was 4.03%; in test [3] it was 8.48%. Moreover, the Potency in test [2] was 5.01 µM (active); in [5], more than 46 µM; in [6], more than 9.22 µM. In addition, in test [4], the activity, negative = inhibition was -1.14%. Further, the Potency result in [7], in [8] and in test [9] was “inactive” each time.
On to `Nc1ncnc2c1nc(Sc1ccc(Cl)cc1)n2[C@@H]1O[C@H]2COP(=O)(O)O[C@@H]2[C@H]1O`, for which the values for the activity change, negative = inhibition in test [1] and in [3] were 6.42% [at 38 µM] and -0.761% [at 38 µM], respectively. Moreover, the Potency result in test [2], in test [7], in test [8] and in [11] was “inactive” each time. For the same compound, the activity, negative = inhibition in [4] is 5.32% [at 38 µM]. In addition, the Potency in [5] and in [6] was more than 46 µM throughout. Further, the compound was called inactive in [10], in test [12] and in [13].
As to `C[N+]1(CCC(=O)c2ccco2)CC2CCC(CC2)C1` (stereo not drawn), the figures for the activity change, negative = inhibition in test [1] and in test [3] were 6.86% and 7.5%, respectively. In addition, the Potency entry in [2], in [7], in test [8] and in test [14] was “inactive” each time. Further, in test [4], the activity, negative = inhibition was 1.18%. Moreover, the Potency is more than 46 µM in test [5] and more than 9.22 µM in [6].
Consider `Cc1cc(C(=O)CSC(=S)SC(C)(C)C)ccc1Cl`, for which the activity change, negative = inhibition is 7.67% in test [1] and -16.2% in test [3]. The Potency in test [2] is 1.58 µM (active); in test [5], more than 46 µM; in test [6], more than 9.22 µM. For the same compound, the activity, negative = inhibition in [4] is -27.2%. The Potency entry in [7], in test [8] and in test [9] was “inactive” throughout.
Regarding `O=C(Oc1ccc2c(c1)CN(Cc1ccccc1)CO2)c1ccccc1`, the activity change, negative = inhibition is 10.8% in [1], -14.3% [at 2.29 µM] in test [2] and 13.3% in test [3]. Also, the activity, negative = inhibition in test [4] is 2.87%. Also, the results for the Potency in [5], in [6] and in test [14] were more than 46 µM, more than 9.22 µM and 501 nM (active), respectively. In addition, the Potency result in test [7], in test [8] and in [9] was “inactive” throughout.
Turning to `CN1CCN(c2ccncc2S(=O)(=O)N2CCN(C)CC2)CC1`, the activity change, negative = inhibition is 5.65% in test [1], -7.4% [at 2.29 µM] in test [2] and -16.5% in [3]. The activity, negative = inhibition in [4] is 8.15%. Moreover, the Potency is more than 46 µM in test [5] and more than 9.22 µM in [6]. Moreover, the Potency result in test [7] and in test [8] was “inactive” in each case.
Regarding `CCCC[C@]1(C2CCCC2)Cc2cc(OCC(=O)O)c(Cl)c(Cl)c2C1=O`, the results for the activity change, negative = inhibition in test [1] and in [3] were -1.05% [at 38 µM] and -21.4% [at 38 µM], respectively. Moreover, the Potency result in test [2], in test [7] and in test [11] was “inactive” each time. The activity, negative = inhibition in test [4] was -1.69% [at 38 µM]. The Potency in [5] was more than 46 µM; in [6] it was more than 46 µM; in test [15] it was 2.51 µM (active). Moreover, the compound was called inactive in [10], in test [16], in [12] and in [13].
